# Reference: PubChem BioAssay AID2685 (National Center for Advancing Translational Sciences (NCATS), 2010)
# About 2,100 (0.66%) of roughly 320,000 compounds were called active. Not shown: some 53% with an inconclusive outcome. Calls follow the shape of the dose curve; as a rule, active = well fitted inhibition curve with a large enough effect in the signal ratio, with a control signal flat (not every such curve was filed as active); inconclusive = small, poorly fitted or top-dose-only effect, or effect the other way, or a change in a side signal; inactive = flat fitted curve, though single readings scatter; the % refers to the signal ratio. For the sample, actives were picked, then their nearest neighbours and some compounds at random.
# Assay: qHTS Assay for Lipid Storage Modulators in Drosophila S3 Cells;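 as to cell number change: cells counted by Cell Tracker Red CMTPX staining in the red channel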; as to lipid storage change, negative = inhibition: % is scaled to controls: 0 for no effect and ±100 for the full control effect
# Conditions: BODIPY lipid droplet fluorescence, 18-24 h, cells fed with added oleic acid; cell number change: measured here: cell count max response; series mostly up to 46.1 µM; lipid storage change, negative = inhibition: at the top concentration
# From the text: NIH Molecular Libraries Probe Production Centers Network [MLPCN] NIH Chemical Genomics Center [NCGC] MLPCN Grant: 1 R03 MH085686-01 Assay Submitter (PI): Beller, Mathias; Max-Planck-Institut fur Biophysikalische Chemie NCGC Assay Overview: Storing lipids as a reservoir for energy or the anabolism of elementary metabolites is a common feature of probably all cells and is conserved from bacteria to humans. The universal cellular lipid storage organelle is the so-called lipid storage droplet (LD). Although ubiquitous, LDs share a simple structure composed of a hydrophobic core that harbors the storage lipids, which is shielded by a droplet-specific phospholipid monolayer to which proteins are attached. The current model of LD biogenesis involves an incorporation of the lipid core into the membrane leaflets of the endoplasmic reticulum (ER) followed by a subsequent budding-like maturation of a LD, which ultimately pinches off. Once released, LD volume can increase by localized lipogenesis or fusion of existing droplet. Storage lipids are re-mobilized enzymatically by lipase activity. Lipase regulation in the adipocyte is heavily studied and involves multiple components including catecholamine signaling, the LD-associated proteins Perilipin and comparative gene identification (CGI-58) and at least two lipases named hormone sensitive lipase (HSL) and adipocyte triglyceride lipase (ATGL). LD regulation outside of the adipocyte is poorly understood and only few components are known. However, there is an urgent need to learn more about ectopic fat depots as mislocalized storage of lipids, for example in the liver or muscle, is an eminent health problem associated with insulin resistance or the metabolic syndrome. We developed a laser-scanning cytometer assay to enable 1,536-well screening and combined the results of the small molecules screen with an RNAi database based on lipid storage.
# Triacsin C (Sigma-Aldrich T-4540), an inhibitor of long-chain fatty acyl CoA synthetase that blocks synthesis of triglycerides, was used as a positive control for lipid under-storage. A total of 23 nL of compound solution of different concentrations were transferred to the assay plates using a Kalypsys pin tool equipped with a 1,536-pin array containing 10-nL slotted pins (FP1S10, 0.457-mm diameter, 50.8 mm long; V&P Scientific). One microliter of oleic acid (400 uM) was added, and the plate was lidded with stainless steel rubber gasket lined lids containing pinholes. […] Fluorescence was detected by excitation of the fluorophores with a 488-nm laser on an Acumen Explorer (TTP Lab Tech). The total intensity in channel 2 (500-530 nm) reflected lipid droplet accumulation. Cells were detected using channel 3 (575-640 nm) with 5-um width and 100-um depth filters. The ratio of the number of objects in PMT channel 2 over the number of objects in PMT channel 3 was also calculated. Percent activity was computed relative to an internal control (100% inhibited lipid droplet deposition due to the presence of 20 uM Triacsin C), which was added to 32 wells/plate.
# Potency is read from the fitted curve at half-maximal effect.
Structure (SMILES),"lipid storage change, negative = inhibition",cell number change [%],Potency,outcome
CC1=N/C(=C/c2cccnc2)C(=O)O1,0.341% (inactive),-0.0715,,
CCCn1c(=N)n(CC(=O)OCC)c2ccccc21,10.3% (inactive),13.2,,
O=C(Nc1ccc(F)cc1)N1CCOCC1,,-6.86,20.6 µM (active),
CCOc1ncccc1-c1nc(-c2cccs2)no1,21.8% (inactive),-0.414,,
Cc1c(C)c2c(OCC(=O)NCc3ccco3)cc3c(c2oc1=O)CCC(C)(C)O3,,6.15,,inactive
COc1cccc(-n2c(SCC(=O)OC(C)C)nnc2-c2cccnc2)c1,,,,inactive
COc1ccc(C)cc1NC(=O)c1ccccc1NS(=O)(=O)c1ccc(Cl)s1,,,,inactive
COc1ccc(C(=O)CSc2ccc3nnc(-c4cccnc4)n3n2)cc1,-5.62% (inactive),-3.07,,
COCc1nnc(NS(=O)(=O)c2ccc(F)cc2)s1,,-4.6,,inactive
CC(C)C(=O)Nc1ccc(-c2nc3ncccc3o2)cc1,-16.9% (inactive),0.493,,
CC(C)CCNC(=O)c1cc([N+](=O)[O-])ccc1N1CCOCC1,,-14,,inactive
Cc1cccc(NC(=O)CNC(=O)COc2ccc(C(=O)c3ccc(F)cc3)cc2)c1C,26.3% (inactive),8.34,,
CS(=O)(=O)c1ccc(C(=O)NCc2ccccc2F)cc1,4.1% (inactive),16.1,,
CN(C)c1ncc(S(=O)(=O)c2ccccc2)c(=O)[nH]1,-2.86% (inactive),19.4,,
CC(C)(C)NC(=O)NC(=O)COC(=O)Cn1c(C(F)(F)F)nc2ccccc21,,-8.07,5.17 µM (active),
CS(=O)(=O)N(CC(=O)N1CCCCC1)c1ccc(Cl)c(C(F)(F)F)c1,,0.64,,inactive
NC(=O)C1CCN(c2ccnc3cc(Cl)ccc23)CC1,-18.4% (inactive),-7.1,,
CCn1c(NCc2ccco2)nc2c1c(=O)n(C)c(=O)n2C,,-2.38,,inactive
CC(C)c1cccc(C2=CC(=O)C[C@H](c3ccc(F)cc3)C2)c1,9.98% (inactive),-1.84,,
COc1ccc(CNC(=O)OCCN2CCN(S(=O)(=O)c3ccc(C)cc3)CCC2=O)cc1,1.09% (inactive),22.9,,
CCOc1ccc(S(=O)(=O)N2CCCC(C(=O)N3CCOCC3)C2)cc1C (stereo not given),,-23.5,2.31 µM (active),
CCC(=O)Nc1c2c(nn1-c1ccc(OC)cc1)CS(=O)C2 (stereo not given),-15% (inactive),-17,,
CCOC(=O)c1c(C)[nH]c(C(=O)COC(=O)c2oc3ccc(OC)cc3c2C)c1C,6.95% (inactive),-6.84,,
O=C(CC12CC3CC(CC(C3)C1)C2)Nc1c(F)cccc1F,-2.56% (inactive),-17.2,,

Structure (SMILES),"lipid storage change, negative = inhibition",cell number change [%],Potency,outcome
CC(C)(C)NC(=O)CN(C(=O)CCN1CCCc2ccccc21)C(C)(C)C,,,14.6 µM (active),
CCOC(=O)C1CCN(S(=O)(=O)c2ccc(-c3ccccn3)s2)CC1,7.51% (inactive),18.1,,
O=C(Nc1ncc(Cc2cccc(C(F)(F)F)c2)s1)C1CCCO1 (stereo not given),-2.84% (inactive),-4.39,,
CCCCN1C(=O)C2NN=C(C(=O)OC)C2C1=O (stereo not given),-2.98% (inactive),1.06,,
CCCc1nc(SCC(=O)N2CCc3ccccc3C2)c2ccccc2n1,-4.35% (inactive),-13.9,,
CCOC(=O)Cn1c(=O)c2c(nc3n2CCS3)n(C)c1=O,11.5% (inactive),2.48,,
CCC(C)c1ccc(OCCN2CCCC2)cc1 (stereo not given),,7.66,23.1 µM (active),
CCOc1ccc(NC(=O)CN2C(=O)CSC(C)C2=O)cc1 (stereo not given),18.6% (inactive),8.89,,
COCC(=O)Nc1nnc(COc2ccc(Cl)cc2)s1,1.56% (inactive),-17.4,,
O=C(CCNS(=O)(=O)c1ccccc1F)N1CCN(Cc2ccccc2)CC1,,,,inactive
NC(=O)CN1C(=O)C(O)(CC(=O)/C=C\c2ccc3c(c2)OCO3)c2ccccc21 (stereo not given),3.04% (inactive),-3.53,,
CC(C)CC(=O)Nc1ccc(N2CCOCC2)cc1,-2.97% (inactive),-6.68,,
O=C(Nc1ccc(S(=O)(=O)N2CCc3ccccc32)cc1)C(F)(F)F,,-4.4,,inactive
CN1CCN(C(c2ccccn2)c2cc(Cl)c3cccnc3c2O)CC1 (stereo not given),,,,inactive
COCc1c(C(=O)N/N=C/c2cccc3ccccc23)nnn1-c1nonc1N,,13.5,,inactive
O=C(COC(=O)c1ccc(S(=O)(=O)NCc2ccco2)cc1)NC1CCCCC1,,0.997,,inactive
COc1ccc(C2CC(c3cccs3)=NN2C(=O)c2ccccc2)cc1OC (stereo not given),-4.84% (inactive),0.175,,
CCN(CC)C(=O)c1oc2ccc(S(=O)(=O)N3CC(C)CC(C)C3)cc2c1C (stereo not given),,13.1,0.58 µM (active),
CCSc1nnc([C@@H]2CCCN2C(=O)OC(C)(C)C)o1,,6.53,23.1 µM (active),
Cc1coc(=N)n1CC(=O)c1ccc(Cl)cc1,,10.4,,inactive
COc1ccc(S(=O)(=O)N2CCCC(C(=O)N3CCCCCC3)C2)cc1 (stereo not given),,,,inactive
CCOC(=O)C(=CNc1ccc(S(N)(=O)=O)cc1)C(=O)OCC,-10.1% (inactive),-11.4,,
CCOc1ccc(-n2c(=O)cc(N3CCN(c4ccc(F)cc4)CC3)[nH]c2=O)cc1,20.6% (inactive),10.6,,
COC(=O)c1cn(CC(=O)N2C(C)CCCC2C)c2ccccc12 (stereo not given),1.45% (inactive),9.64,,

Structure (SMILES),"lipid storage change, negative = inhibition",cell number change [%],Potency,outcome
CCCNC(=O)c1cccc(Br)c1,-5.48% (inactive),,,
Cc1ccc(-c2nnc(Sc3nc4ccccc4o3)c3ccccc23)cc1,4.8% (inactive),-15.3,,
CCOC(=O)C1(CCOC)CCN(Cc2ccc(C3CCCCO3)s2)CC1 (stereo not given),-17.6% (inactive),-8.03,,
CCOC(=O)c1c(C)[nH]c(C(=O)CN2C(=O)NC3(CCCC3)C2=O)c1C,3.01% (inactive),-4.44,,
COC(=O)c1c(NC(=O)c2ccco2)sc2c1CCN(C(C)=O)C2,,-25.8,7.31 µM (active),
COc1ccccc1NC(=O)c1cccc2c(Br)cccc12,,-20.6,,inactive
COc1ccc(NC2CCCN(C(=O)CSc3ccncc3)C2)cc1 (stereo not given),,-29,0.231 µM (active),
Cc1cc(Br)ccc1SCC(=O)N1CCN(S(=O)(=O)c2ccccc2)CC1,,10.8,,inactive
Cc1ccc(C)n1NC(=O)c1ccc(Cl)cc1Cl,,0.742,,inactive
CCOC(=O)C1=C(C)NC(=O)NC1c1ccc(OC(C)C(=O)O)c(OC)c1 (stereo not given),-12.9% (inactive),0.405,,
CN(C)CCCNCCCNC(=O)/C(=N\O)c1ccccn1,1.85% (inactive),11.1,,
O=C(CNC(=O)c1cccs1)NCC(=O)OCc1ccc(F)cc1,,-6.51,,inactive
CC(=O)c1ccc(S(=O)(=O)N2CCN(C(=O)c3ccccc3Cc3ccccc3)CC2)cc1,,,,inactive
CC(C)(C)c1ccc(NC(=O)Nc2ccc3ccccc3n2)cc1,1.36% (inactive),14.5,,
CCOc1ccc2nc(CN3CCN(Cc4ccsc4)C(CCO)C3)ccc2c1 (stereo not given),,3.37,,inactive
Cc1cc(SC(C)C(=O)Nc2c(C)n(C)n(-c3ccccc3)c2=O)nc2ccccc12 (stereo not given),-14.6% (inactive),-14.4,,
CC1(C)CC(=O)C(CC(=O)NC(=O)NCc2ccccc2)=C(O)C1,0.0826% (inactive),9.3,,
Cc1ccc(-c2c(C(=O)N/N=C/c3ccc(C)o3)nnn2-c2nonc2N)cc1,,-11.5,2.06 µM (active),
Cc1[nH]c(C)c(S(=O)(=O)NCCc2ccccc2)c1C(=O)N1CCCC1,10.2% (inactive),13.4,,
O=C(CSc1ccc2nnc(-c3cccnc3)n2n1)Nc1ccccc1,,8.38,0.411 µM (active),
Cc1cc(C)c(NC2=NS(=O)(=O)c3ccccc32)c(C)c1,,,16.4 µM (active),
Cc1cc2oc(=O)cc(CNc3ccccc3F)c2cc1O,5.68% (inactive),-14.4,,
Cn1c(=O)c2c(nc(SCC(=O)N3CCCCCC3)n2C)n(C)c1=O,2.93% (inactive),8.11,,
CC[C@@H]1CC=C[C@H]2[C@H]1C(=O)N(Cc1ccccc1)[C@H]2c1ccc2ccccc2c1,3.66% (inactive),,,

Structure (SMILES),"lipid storage change, negative = inhibition",cell number change [%],Potency,outcome
CCN1C(=O)[C@@H]2[C@@H](c3ccc(-c4ccc(OC)cc4)c(OC)c3)N3CCCC[C@@]3(C(=O)OC)[C@@H]2C1=O,,24.8,9.2 µM (active),
O=c1c2cnn(-c3ccccc3)c2ncn1Cc1ccccn1,9.36% (inactive),26.2,,
CCC(C)NC(=O)C(=O)NCc1ccccn1 (stereo not given),,4.8,,inactive
CC(Sc1cnccn1)C(=O)O (stereo not given),-23.4% (inactive),-4.62,,
Cc1cc(=O)oc2cc(Oc3ccc([N+](=O)[O-])cc3[N+](=O)[O-])ccc12,,-13.4,20.6 µM (active),
COc1ccc(NC(=O)C#Cc2ccccc2)cc1,,-23.3,0.92 µM (active),
COCCNC(=O)Cn1nc(C(F)(F)F)c(Cl)c1C,,-6.82,,inactive
O=C(Cc1ccc(Cl)c(Cl)c1)Nc1ccc(S(=O)(=O)Nc2ncccn2)cc1,,8.75,,inactive
COc1cccc(N2C(=NC(=O)CCC3CCCC3)SC3CS(=O)(=O)CC32)c1 (stereo not given),,4.89,11.6 µM (active),
CC(=O)C1=C(O)C(=O)N(Cc2ccccc2)C1c1ccccc1F (stereo not given),,-6.03,18.4 µM (active),
Cc1ccc(S(=O)(=O)N2CCC(C(=O)OCC(=O)N3CC(=O)Nc4ccccc43)CC2)cc1,-0.226% (inactive),8.87,,
Cc1ccc(CNC(=O)Cc2nc3nc(C)cc(C)n3n2)cc1,,1.61,,inactive
CCN(CC)CC(=O)Nc1cccc2c1C(=O)c1ccccc1C2=O,2.18% (inactive),7.09,,
O=C1C(=O)c2ccccc2C(O)=C1C1CCC(c2ccc(Cl)cc2)CC1 (stereo not given),,-0.693,4.11 µM (active),
COc1ccc(-n2c(C)ccc2-c2ccccc2)cn1,,3.52,14.6 µM (active),
CCC(=O)c1ccc(OCC(=O)NNC(=O)c2cc(C)oc2C)cc1,-5.26% [at 0.0737 µM] (inactive),-5.72,,
O=C(CCN1C(=O)/C(=C/c2ccccc2F)SC1=S)Nc1ccccn1,-15% (inactive),23.3,,
O=C1[C@@H]2[C@H](C(=O)N1n1cnnc1)[C@H]1C=C[C@@H]2C1,6.88% (inactive),1.74,,
COc1ccc2nc(NC(=S)NC(=O)c3ccco3)sc2c1,0.215% (inactive),10,,
COCC(=O)NCCSc1c(C)[nH]c2ccccc12,,,,inactive
CCOC(=O)COc1ccc(S(=O)(=O)N2CCN(C(=O)OCC)CC2)cc1,15% (inactive),-5.47,,
